# Test system: glycogen synthase kinase-3 (GSK3A per assay name; protocol says GSK3B)
# Test: compounds binding glycogen synthase kinase-3 – biochemical, small-molecule microarray, 635 nm fluorescence, GSK3A, primary screen (AID 1103); further: the record names both GSK3A and GSK3B
# Conditions: fluorescence 635 nm, higher = more signal
row,SMILES,composite z-score
1,CC1=C2[C@@H](CCc3ccccc3)OB(O)C[C@@H]2[C@@H]2C(=O)N(C)C(=O)[C@@H]2C1,0.443
2,COc1cccc(C)c1NC(=O)O[C@H]1[C@H](OC(=O)Nc2ccc3c(c2)OCO3)[C@@H](OC(=O)Nc2ccc3c(c2)OCO3)[C@@H](OC)O[C@@H]1CO,1.35
3,CC(C)N1C(=O)c2ccccc2[C@@H](C(=O)NCCN2CCOCC2)[C@@H]1c1ccc(CO)cc1,-1.05
4,CCCCN1CC=CC23O[C@@H]4/C=C\CCCOC(=O)C4[C@H]2C(=O)N(CCO)[C@@H]3C1=O (stereo partly drawn),-0.782
5,CCCNC(=O)[C@@]1(C)c2ccccc2C(=O)N(c2ccc(C)cn2)[C@H]1c1ccc(CO)cc1,-0.158
6,N#Cc1ccc(NN2C(C(O)c3ccc(Br)cc3)C=CC3C(=O)N(c4ccccc4)C(=O)C32)cc1 (stereo not drawn),0.648
7,O=C(O)[C@@H]1[C@@H]2C(=O)N(c3ccccc3)C(=O)[C@@H]2C[C@@H]1Sc1ccccc1,-1.74
8,CCCNC(=O)[C@@H]1c2ccccc2C(=O)N(Cc2ccc(OC(F)(F)F)cc2)[C@H]1c1ccc(CO)cc1,0.284
9,COCCOC(=O)N1C(=O)[C@@]2(c3cc(C#CCCO)ccc31)[C@H](c1ccc(OCCO)cc1)N1[C@H](c3ccccc3)[C@H](c3ccccc3)OC(=O)[C@H]1[C@@H]2C(=O)Nc1nc2ccccc2s1,1.29
10,CN(C)C(=O)[C@]1(CCC(=O)OC(C)(C)C)N=C(c2ccc(OCCCO)cc2)O[C@@H]1c1ccccc1CN=[N+]=[N-],0.7
11,CCCC=C(CCC)[C@@H](NS(=O)(=O)c1ccc(C(F)(F)F)cc1)c1ccccc1,0.571
12,CCCCC(CC)C(O)C1C=CC2C(=O)N(C)C(=O)C2N1Nc1ccccc1 (stereo not drawn),0.598
13,COC(=O)c1c(CC[C@@H](CO)NC(=O)N2CCC[C@H]2Cn2cc(C3(O)CCCCC3)nn2)oc(C(C)=O)c1C(=O)OC,0.56
14,C=CC[C@]1(C(=O)N2CCCCC2)N=C(c2ccc(OCCCO)cc2)O[C@H]1c1ccccc1CN=[N+]=[N-],1.31
15,COC(=O)[C@@]1(Cc2ccccc2)[C@H]2c3cc(C(=O)N4CCCC4)n(CCc4ccccn4)c3C[C@H]2CN1C(=O)c1ccccc1,1.14
16,C=CCNC(=O)[C@@H]1[C@H]2C(=O)O[C@H](c3ccccc3)[C@H](c3ccccc3)N2[C@H](c2ccc(O)cc2)[C@@]12C(=O)N(C(=O)OCCOC)c1ccc(C#CC3=CCCCC3)cc12,1.29
17,COCCOC(=O)N1C(=O)[C@@]2(c3cc(C#CC4(O)CCCCCC4)ccc31)[C@H](C(=O)N1CCc3cc(OC)c(OC)cc3C1)[C@H]1C(=O)O[C@H](c3ccccc3)[C@H](c3ccccc3)N1[C@@H]2c1ccc(OCCO)cc1,1.3
18,C=C(C(=O)CC[C@H](OC(=O)c1ccccc1-c1ccccc1C(=O)O)c1cccc(OCCO)c1)C(C)C,-0.418
19,CC(C)c1ccc(NN2C(C(O)c3ccc(F)cc3)C=CC3C(=O)N(c4ccccc4)C(=O)C32)cc1 (stereo not drawn),0.275
20,[N-]=[N+]=Nc1ccccc1C[C@@]1(C(=O)NCCN2CCOCC2)N=C(c2ccc(OCCCO)cc2)O[C@@H]1c1ccccc1N=[N+]=[N-],1.31
21,CCOC(=O)[C@@H]1CCCCN1C(=O)C(=O)OC,0.547
22,COc1ccccc1CN1C(=O)c2ccccc2[C@](Cc2ccccc2I)(C(=O)O)[C@@H]1c1ccc(CO)cc1,0.941
23,C=C[C@@H](OC)[C@H](OC(=O)Nc1ccc(OC)cc1)c1ccc(O)c(F)c1,-0.242

# Biological target: Epidermal growth factor receptor (Homo sapiens) (UniProt P00533)
# Test: compounds binding epidermal growth factor receptor – biochemical, small-molecule microarray, 635 nm fluorescence, primary screen (AID 1104);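 further: score merges 667 nm emission intensity with spot signal to noise over triplicate slides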
# Conditions: EGFR binding, higher = more signal
# Epidermal growth factor receptor (Homo sapiens), sequence (P00533 whole entry, looked up): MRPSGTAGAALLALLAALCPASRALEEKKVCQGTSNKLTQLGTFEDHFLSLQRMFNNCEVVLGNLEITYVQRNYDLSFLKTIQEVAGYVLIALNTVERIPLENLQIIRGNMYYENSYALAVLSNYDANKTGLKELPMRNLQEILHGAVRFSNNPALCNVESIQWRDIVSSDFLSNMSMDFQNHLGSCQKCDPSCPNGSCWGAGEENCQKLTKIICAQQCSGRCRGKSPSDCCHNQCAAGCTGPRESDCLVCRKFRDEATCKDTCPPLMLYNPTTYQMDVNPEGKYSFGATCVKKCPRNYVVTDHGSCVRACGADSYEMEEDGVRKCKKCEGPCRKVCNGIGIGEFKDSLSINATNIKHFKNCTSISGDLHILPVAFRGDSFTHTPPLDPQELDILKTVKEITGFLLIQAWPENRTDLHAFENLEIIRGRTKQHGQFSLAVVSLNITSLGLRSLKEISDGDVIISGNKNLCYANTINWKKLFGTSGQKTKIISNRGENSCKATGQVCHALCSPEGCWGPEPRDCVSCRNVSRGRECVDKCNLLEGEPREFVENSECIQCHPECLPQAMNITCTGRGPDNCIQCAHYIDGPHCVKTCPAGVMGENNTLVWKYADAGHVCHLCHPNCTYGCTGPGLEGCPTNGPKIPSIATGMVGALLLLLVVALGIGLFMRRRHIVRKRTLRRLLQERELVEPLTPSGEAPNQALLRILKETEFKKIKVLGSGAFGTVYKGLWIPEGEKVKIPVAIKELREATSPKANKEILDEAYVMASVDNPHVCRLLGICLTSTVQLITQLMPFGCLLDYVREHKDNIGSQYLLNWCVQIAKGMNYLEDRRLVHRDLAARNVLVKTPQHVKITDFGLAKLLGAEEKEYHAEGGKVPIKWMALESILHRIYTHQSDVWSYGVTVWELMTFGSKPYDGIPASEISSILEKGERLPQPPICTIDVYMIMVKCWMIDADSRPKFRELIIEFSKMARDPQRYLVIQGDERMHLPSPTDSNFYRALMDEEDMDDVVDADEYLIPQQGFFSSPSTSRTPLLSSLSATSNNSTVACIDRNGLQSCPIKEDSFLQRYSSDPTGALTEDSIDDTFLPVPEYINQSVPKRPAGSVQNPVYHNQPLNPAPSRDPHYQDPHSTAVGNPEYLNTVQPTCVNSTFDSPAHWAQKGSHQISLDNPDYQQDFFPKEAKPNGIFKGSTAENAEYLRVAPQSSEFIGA
row,SMILES,composite z-score
1,O=C1C2C=CC(C(O)C3CC=CCC3)N(Nc3ccccc3)C2C(=O)N1c1ccccc1 (stereo not drawn),0.303
2,[N-]=[N+]=Nc1ccccc1C[C@@]1(C(=O)N2CCOCC2)N=C(c2ccc(OCCCO)cc2)O[C@@H]1c1ccccc1,0.577
3,CCC#CCN(Cc1ccccc1Br)[C@H](/C=C/C1CC1)[C@@H](O)Cc1ccccc1,-1.03
4,Cc1ccc(F)cc1S(=O)(=O)N[C@@H]1CCN(Cc2ccc(Br)cc2)C1,0.529
5,CC1CC/C=C\[C@H]2OC34C=CCN(C(C)C)C(=O)[C@H]3N(CCO)C(=O)[C@@H]4C2C(=O)O1 (stereo partly drawn),-1.29
6,CCOC(=O)C[C@H]1[C@H](OC(=O)c2cc3ccccc3oc2=O)[C@@H](NC(=O)CC(C)C)c2cc(OCCCO)ccc2N1C(=O)c1ccc2ccccc2n1,0.548
7,[N-]=[N+]=Nc1ccccc1C[C@]1(C(=O)NCCN2CCOCC2)COC(c2ccc(OCCCO)cc2)=N1,-0.408
8,COC(=O)[C@]1(CCS(=O)(=O)c2ccccc2)N=C(c2ccc(OCCCO)cc2)O[C@@H]1c1ccccc1N=[N+]=[N-],0.416
9,COc1ccc(CCNC(=O)[C@@H]2c3ccccc3C(=O)N(C3CCCCC3)[C@H]2c2ccc(CO)cc2)cc1,-0.227
10,O=C(NCc1ccc(F)cc1)[C@H]1C[C@H]2C(=O)NCC(=O)N2[C@H]1c1ccc(O)cc1,0.297
11,CC(c1ccccc1)C(O)C1C=CC2C(=O)N(C)C(=O)C2N1Nc1ccccc1 (stereo not drawn),0.0188
12,COc1ccc(C#Cc2ccc3c(c2)[C@]2(C(=O)N3)[C@H](c3ccc(O)cc3)N3[C@H](c4ccccc4)[C@H](c4ccccc4)OC(=O)[C@H]3[C@@H]2C(=O)Nc2nc3ccccc3s2)cc1,0.45
13,CC1=C2[C@@H](CCc3ccccc3)OB(O)C[C@@H]2[C@@H]2C(=O)N(C)C(=O)[C@@H]2C1,0.135
14,COc1cccc(C)c1NC(=O)O[C@H]1[C@H](OC(=O)Nc2ccc3c(c2)OCO3)[C@@H](OC(=O)Nc2ccc3c(c2)OCO3)[C@@H](OC)O[C@@H]1CO,0.603
15,CC(C)N1C(=O)c2ccccc2[C@@H](C(=O)NCCN2CCOCC2)[C@@H]1c1ccc(CO)cc1,-1.85
16,CCCCN1CC=CC23O[C@@H]4/C=C\CCCOC(=O)C4[C@H]2C(=O)N(CCO)[C@@H]3C1=O (stereo partly drawn),-1.26
17,CCCNC(=O)[C@@]1(C)c2ccccc2C(=O)N(c2ccc(C)cn2)[C@H]1c1ccc(CO)cc1,-0.473
18,N#Cc1ccc(NN2C(C(O)c3ccc(Br)cc3)C=CC3C(=O)N(c4ccccc4)C(=O)C32)cc1 (stereo not drawn),0.297

row,SMILES,composite z-score
1,O=C(O)[C@@H]1[C@@H]2C(=O)N(c3ccccc3)C(=O)[C@@H]2C[C@@H]1Sc1ccccc1,-0.498
2,CCCNC(=O)[C@@H]1c2ccccc2C(=O)N(Cc2ccc(OC(F)(F)F)cc2)[C@H]1c1ccc(CO)cc1,-0.0259
3,COCCOC(=O)N1C(=O)[C@@]2(c3cc(C#CCCO)ccc31)[C@H](c1ccc(OCCO)cc1)N1[C@H](c3ccccc3)[C@H](c3ccccc3)OC(=O)[C@H]1[C@@H]2C(=O)Nc1nc2ccccc2s1,0.27
4,CN(C)C(=O)[C@]1(CCC(=O)OC(C)(C)C)N=C(c2ccc(OCCCO)cc2)O[C@@H]1c1ccccc1CN=[N+]=[N-],0.195
5,CCCC=C(CCC)[C@@H](NS(=O)(=O)c1ccc(C(F)(F)F)cc1)c1ccccc1,-0.585
6,CCCCC(CC)C(O)C1C=CC2C(=O)N(C)C(=O)C2N1Nc1ccccc1 (stereo not drawn),-0.248
7,COC(=O)c1c(CC[C@@H](CO)NC(=O)N2CCC[C@H]2Cn2cc(C3(O)CCCCC3)nn2)oc(C(C)=O)c1C(=O)OC,0.197
8,C=CC[C@]1(C(=O)N2CCCCC2)N=C(c2ccc(OCCCO)cc2)O[C@H]1c1ccccc1CN=[N+]=[N-],0.128
9,COC(=O)[C@@]1(Cc2ccccc2)[C@H]2c3cc(C(=O)N4CCCC4)n(CCc4ccccn4)c3C[C@H]2CN1C(=O)c1ccccc1,0.142
10,C=CCNC(=O)[C@@H]1[C@H]2C(=O)O[C@H](c3ccccc3)[C@H](c3ccccc3)N2[C@H](c2ccc(O)cc2)[C@@]12C(=O)N(C(=O)OCCOC)c1ccc(C#CC3=CCCCC3)cc12,0.714
11,COCCOC(=O)N1C(=O)[C@@]2(c3cc(C#CC4(O)CCCCCC4)ccc31)[C@H](C(=O)N1CCc3cc(OC)c(OC)cc3C1)[C@H]1C(=O)O[C@H](c3ccccc3)[C@H](c3ccccc3)N1[C@@H]2c1ccc(OCCO)cc1,0.626
12,C=C(C(=O)CC[C@H](OC(=O)c1ccccc1-c1ccccc1C(=O)O)c1cccc(OCCO)c1)C(C)C,-0.803
13,CC(C)c1ccc(NN2C(C(O)c3ccc(F)cc3)C=CC3C(=O)N(c4ccccc4)C(=O)C32)cc1 (stereo not drawn),0.3
14,[N-]=[N+]=Nc1ccccc1C[C@@]1(C(=O)NCCN2CCOCC2)N=C(c2ccc(OCCCO)cc2)O[C@@H]1c1ccccc1N=[N+]=[N-],-0.172
15,CCOC(=O)[C@@H]1CCCCN1C(=O)C(=O)OC,0.243
16,COc1ccccc1CN1C(=O)c2ccccc2[C@](Cc2ccccc2I)(C(=O)O)[C@@H]1c1ccc(CO)cc1,0.719
17,C=C[C@@H](OC)[C@H](OC(=O)Nc1ccc(OC)cc1)c1ccc(O)c(F)c1,-0.459

# From PubChem BioAssay
